Source: PubChem BioAssay AID652105 (National Center for Advancing Translational Sciences (NCATS), 2013)
Hit rate of the full screen: of about 330,000 compounds, about 4,100 (1.2%) were called active. Another 2% or so got no clear call; they are omitted. The list comes from a sample in which actives are over-represented; it also holds similar structures and randomly drawn compounds. A number with no mark means an inactive call. How the source made its calls: active means max response of -50% or lower; inconclusive means between -30% and -50%; inactive means -30% or higher.

target: Phosphatidylinositol 5-phosphate 4-kinase type-2 alpha (Homo sapiens) (UniProt P48426); test: qHTS for Inhibitors of phosphatidylinositol 5-phosphate 4-kinase (PI5P4K); details: PI5P4Kalpha enzyme, ADP-Glo luminescence, 60 min; stronger effect = lower value; further: value at the top dose of about 77 µM
From the text: In addition to finding PI5P, we discovered the type II phosphatidylinositol 5-phosphate 4-kinase (PI5P4K) family (alpha, beta, gamma isoforms) that catalyze the conversion of PI5P to PI(4,5)P2. Alternatively, PI(4,5)P2 can also be synthesized through phosphatidylinositol-4-phosphate (PI4P) by the type I phosphatidylinositol 4-phosphate 5-kinases (PI4P5K). These PI5P4K enzymes therefore represent one way by which cells can regulate endogenous PI5P levels and play important roles in insulin signaling and in stress responses.
This proposal aims to identify and optimize specific modulators of human PI5P4K, phosphatidylinositol-5-phosphate 4-kinase (Type II PIPK), a family of kinases that regulate AKT signaling and tumor cell growth. In this project we aim to identify inhibitors of human PI5P4K using a quantitative high-throughput screening approach against the MLSMR containing ~400,000 small molecules.
NIH Chemical Genomics Center [NCGC]
NIH Molecular Libraries Probe Centers Network [MLPCN]
Assay Submitter (PI): Atsuo Sasaki, Beth Israel Deaconess Medical Center
2 microL of PI5P4Kalpha/substrate buffer (columns 1-2, 5-48) are dispensed into Greiner white solid bottom 1536-well assay plates; column 3 receives only PI5P4Kalpha buffer as 0x substrate controls; column 4 receives only substrate buffer as 0x PI5P4Kalpha controls. Final assay buffer consists of 0.038 M HEPES pH 7.4, 0.28 mM EGTA, 0.1% CHAPS, and 5% DMSO (final concentration). Compounds are then transferred via Kalypsys pin tool equipped with 1536-pin array (10 nL slotted pins, V&P Scientific, San Diego, CA). Following addition of compound, 1 microL of ATP (5 microM final concentration, all columns) is added to initiate the reaction. ATP is diluted in an assay buffer consisting of 0.02 M HEPES pH 7.4, 60 mM MgCl2, 15 microM ATP, and 0.1% CHAPS. The plates are then incubated at room temperature for 60 minutes. ADP-Glo reagent 1 is added (2 microL) and plates incubated for 45 minutes, before ADP-Glo reagent 2 (4 microL) is added and plates incubated for 30 minutes. They are then transferred to a ViewLux high-throughput CCD imager (PerkinElmer) wherein single end-point measurements of luminescence are acquired using a clear filter.

Chain of Phosphatidylinositol 5-phosphate 4-kinase type-2 alpha (Homo sapiens) (P48426 whole entry, looked up, canonical isoform): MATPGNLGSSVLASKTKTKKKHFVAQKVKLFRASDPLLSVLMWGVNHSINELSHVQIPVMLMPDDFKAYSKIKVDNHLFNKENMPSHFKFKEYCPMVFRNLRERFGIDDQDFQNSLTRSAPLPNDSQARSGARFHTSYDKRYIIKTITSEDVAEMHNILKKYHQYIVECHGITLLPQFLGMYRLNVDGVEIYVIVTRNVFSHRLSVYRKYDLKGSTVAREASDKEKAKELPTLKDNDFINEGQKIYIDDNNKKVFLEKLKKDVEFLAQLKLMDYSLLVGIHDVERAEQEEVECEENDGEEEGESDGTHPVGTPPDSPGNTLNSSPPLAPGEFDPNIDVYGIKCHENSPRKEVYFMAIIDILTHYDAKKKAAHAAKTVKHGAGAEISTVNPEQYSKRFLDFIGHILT

Compound | max response
CC1(C(=O)NS(=O)(=O)Cc2cccc(Cl)c2)CCN1C(=O)Cc1ccccc1 (stereo not drawn) | 1.29%
CCC(=O)N1CCC(C)(C(=O)Nc2cc(OC)c(OC)c(OC)c2)C1 (stereo not drawn) | 10.8%
CC(C)(C)C1CCC(=O)N2CCC[C@]2(c2ccccc2)C1 (stereo partly drawn) | -0.325%
COC(=O)c1ccc2nc(C3CCCCC3)c(Cc3cccc(F)c3)n2c1 | -0.596%
CC(C)C[C@@H]1Cc2[nH][nH]c(=O)c2[C@H](CCc2ccccc2)O1 | 19.9%
O=C1CCCC(O)=C1N=Nc1ccc2ncsc2c1 | -66.1% (active)
CCCOc1ccc(C2C(C(=O)c3ccc(C)o3)=C(O)C(=O)N2CCCn2ccnc2)cc1 (stereo not drawn) | -23%
COc1ccc(-c2ccc(C(=O)NC(C)C)c3occc23)c(C)c1 | 4%
COC(=O)[C@@]12C[C@@H](CC(=O)N3CCC(c4ccccc4)CC3)C(=O)N(Cc3ccccc3)C1=CCC(C)(C)C2 | 3.29%
O=C(CSc1nc2c(cnn2-c2ccc(F)cc2)c(=O)[nH]1)N1CCCCCC1 | -3.16%
CCCCNC(=O)C[C@@H]1C[C@@]2(C(=O)OC)CC(C)(C)CC=C2N(Cc2ccco2)C1=O | 4.39%
N#CCC(=O)Nc1ccc(C(=O)OCC(=O)Nc2sc3c(c2C#N)CCCC3)cc1 | -64.2% (active)
CCc1nc2ccc(C(=O)NCCNC(C)=O)cn2c1N(CC)Cc1cccc(Br)c1 | 2.11%
N#C/C(=C(/O)COC(=O)COc1ccc(Cl)cc1)c1nc2ccccc2[nH]1 | -17%
Cc1cccc(C)c1NC(=O)C(c1ccc(C(F)(F)F)cc1)n1c(=O)c(-c2ccco2)nc2ccccc21 (stereo not drawn) | -54% (active)
Cc1ccc(C(=O)O)cc1-c1ccc(/C=C2\SC(=O)N(CC(=O)Nc3ccc4c(c3)OCO4)C2=O)o1 | -59.9% (active)
Cc1ccc(NC(=O)CC2S/C(=N/N=C3\CCCc4ccccc43)NC2=O)cc1 (stereo not drawn) | 27.6%
COc1ccc(Br)c(Cn2c(C)c(C(=O)NCc3cccs3)sc2=O)c1 | 0.248%
Cc1nn(CC(=O)Nc2ccc3c(c2)OCO3)c(C)c1[N+](=O)[O-] | 1.6%
Fc1cccc(Cc2c(-c3cccc(Cl)c3)nc3ccc(Br)cn23)c1 | -13.9%
COC(=O)c1cccc(NC(=O)CSc2nc(C)cc(=O)[nH]2)c1 | -26.1%
COc1ccc(-c2nc3ccc(Br)cn3c2Cc2ccc(C)cc2)cc1OC | -8.6%

Compound | max response
Cc1ccc(OCc2n[nH]c(=S)n2-c2ccccc2)cc1 | -0.211%
Cc1nc(C(F)(F)F)ccc1C(=O)N1CCC1(C)C(=O)NS(=O)(=O)c1ccc(F)cc1F (stereo not drawn) | -1.9%
CC(=O)Nc1ccc(C=Cc2ccc([N+](=O)[O-])cc2)cc1 | -5.32%
O=C(CSc1nnc(SCc2ccc(F)cc2)s1)Nc1ccc(C(=O)O)cc1 | -51.9% (active)
CNc1cnc(-c2cc(OC)c(OC)c(OC)c2)cn1 | 1.71%
COc1cccc(CNC(=O)COC(=O)CN2C(=O)NC3(CCCCC3C)C2=O)c1 (stereo not drawn) | -4.41%
COCCCN1C(=O)c2ccc(C(=O)Nc3ccc(OC)cc3OC)cc2C1=O | 2.76%
CCCc1nc2c3ccccc3ccn2c1Cc1ccccc1C(F)(F)F | -0.571%
C=CS(=O)c1sc(Cl)c(N2CCOCC2)c1[N+](=O)[O-] (stereo not drawn) | -71.5% (active)
CC(=O)c1ccc(Nc2nc(C(N)c3ccccc3Cl)cs2)cc1 (stereo not drawn) | 1.57%
CC(Sc1nnnn1C)C(=O)NC(=O)NC1CCCCC1 (stereo not drawn) | -0.0816%
CCCCN1C(=O)C(CC(=O)NCc2cccs2)CC(C(=O)N2CCCCCC2)=C1C (stereo not drawn) | 8.96%
O=C1NC[C@@H](CCCCN2CCN(CCc3ccc(O)cc3)C(=O)C2=O)N(CC2CCCCC2)C1=O | -1.17%
O=c1ccc2c(-c3ccccc3S(=O)(=O)O)c3ccc(O)c(O)c3oc-2c1O | -99.8% (active)
Cc1nnc(NC(=O)CCCOc2ccccc2)s1 | -10%
Cc1ccc(C)c(C(O)c2ncc(-c3cccc4ccccc34)[nH]2)c1 (stereo not drawn) | -1.21%
O=C(Nc1nc(-c2ccncc2)cs1)C1COc2ccccc2O1 (stereo not drawn) | -62.8% (active)
COc1cc(=O)[nH]c(=O)n1C(=O)Cc1ccccc1 | -54.9% (active)
N#Cc1c(-c2cccs2)nc(SCC(=O)c2ccc(Br)cc2)[nH]c1=O | -61.8% (active)
O=C(NCc1cccnc1)c1cc(C2CCCN(C(=O)CCCc3ccccc3)C2)on1 (stereo not drawn) | 1.02%
COc1ccc(NC(=O)C(c2ccncc2)n2c(=O)c(-c3cc4ccccc4[nH]3)nc3ccccc32)cc1 (stereo not drawn) | 0.0077%
COC(=O)[C@@]12C[C@@H](CC(=O)NCCCCc3ccccc3)C(=O)N(CCc3ccc(OC)c(OC)c3)C1=CCC(C)(C)C2 | 21.2%

Compound | max response
COCCNc1nc(Nc2ccccc2Cl)c2sc(-c3ccccc3)cc2n1 | -2.99%
CCOC(=O)c1c(NC(=S)NC(=O)/C=C/c2cccs2)sc(C)c1C | -4.36%
COc1ccc(OC)c2sc(NC(=O)C3COc4ccccc4O3)nc12 (stereo not drawn) | 2.71%
CCOc1ccc(NC(=O)c2ccc(NC(=O)COC(=O)c3ccc(NC(=O)CC#N)cc3)cc2)cc1 | -67.8% (active)
O=C(Nc1ccc(Cl)cc1)C1Cc2c(-c3ccc4c(c3)OCO4)ccnc2O1 (stereo not drawn) | -13.4%
COc1c(O)cc2oc(-c3ccc(O)c(O)c3)cc(=O)c2c1O | -59.1% (active)
COc1ccc2[nH]cc(CCN3C(=O)c4ccc(C(=O)O)cc4C3=O)c2c1 | -70.3% (active)
CC(=O)c1cccc(-c2cnc3c(NC=O)cc(-c4ccccc4Oc4ccccc4)cn23)c1 | -13%
COc1cccc(NC(=O)NCCN2CCCCC2)c1 | 3.3%
CC1(C(=O)NS(=O)(=O)c2cccc(F)c2)CCN1C(=O)Cc1ccc(Cl)cc1Cl (stereo not drawn) | -3.09%
C[C@@H]1CN([C@H](C)CO)C(=O)CCCn2cc(nn2)CO[C@H]1CN(C)S(C)(=O)=O | 6.16%
CC(C)c1cc(Cn2c3ccccc3c(=O)n2C(C)Cn2cc(C3CC3)nn2)on1 (stereo not drawn) | -4.48%
N=c1c2c3c(sc2ncn1N)CCCCC3 | 0.011%
Nn1c(SCC(=O)Nc2nccs2)nnc1-c1ccco1 | -11.2%
Cc1cc(Br)cn2c(Cc3ccccc3C(F)(F)F)c(C3CCCCC3)nc12 | 10.4%
CCC(c1nnnn1Cc1ccco1)N(Cc1cc2cc(OC)ccc2[nH]c1=O)C1CCCCC1 (stereo not drawn) | -18.4%
Nc1ccccc1SCc1cc([N+](=O)[O-])cc2c1OCOC2 | 0.872%
CC1CCN(C(=O)COC(=O)CCC(=O)c2cccs2)CC1 | -4%
CCc1cccc(CC)c1N1C(=O)CC(Sc2ccccc2N)C1=O (stereo not drawn) | 0.428%
Cc1cccc(C(=O)OCC(=O)Nc2sc3c(c2C#N)CCC3)c1 | -29.9%
COc1ccc(-c2cc(C(=O)Nc3ccccc3O)c3ccccc3n2)cc1 | -106% (active)
CN(C(=O)COC(=O)Cc1ccccc1[N+](=O)[O-])C1CCS(=O)(=O)C1 (stereo not drawn) | 1.78%

Compound | max response
CCC(c1nc2ccccc2[nH]1)n1c(=O)c(-c2cccs2)nc2ccccc21 (stereo not drawn) | 1.88%
CCOC(=O)/C=c1\s/c(=C\c2ccccc2OC)c(=O)n1CC(=O)N1CCOCC1 | -6.89%
O=C1CC(c2ccccc2)=NN1c1ccc([N+](=O)[O-])cc1 | -52.7% (active)
COCCN1C(=O)N[C@@H](c2ccccc2)C(C(=O)OC)=C1C | 3.31%
O=c1[nH]n(-c2ccc([N+](=O)[O-])cc2)c(=O)c2ccccc12 | -53.6% (active)
CCc1nc2c(OCc3ccc(F)c(F)c3)cccn2c1N(C)C(=O)c1ccco1 | -3.84%
C[C@@H]1CN([C@H](C)CO)S(=O)(=O)c2ccc(C#C[C@@H](C)O)cc2O[C@@H]1CN(C)Cc1ccc(-c2ccccc2)cc1 | 2.03%
CCOc1ccc2[nH]c(C(=O)N/N=C/c3cccc(OC)c3OC)cc2c1 | 8.06%
COc1ccc(CC(=O)N/N=C/c2cc([N+](=O)[O-])cc(Br)c2O)cc1 | -27.2%
O=C(NCC(=O)N1CCCC(C(F)(F)F)C1)c1ccccc1F (stereo not drawn) | 3.2%
O=C(CCc1ccc(O)cc1)NN=Cc1cc(Br)ccc1O | -16.2%
O=C(/C=C(O)/C=C/c1ccc(O)cc1)/C=C/c1ccc(O)cc1 | -59.8% (active)
O=C(Cc1ccc([N+](=O)[O-])cc1)NCCS(=O)(=O)N1CCN(c2ccccc2)CC1 | -2.51%
O=C(NCc1cccc(C(F)(F)F)c1)c1ccc2sc(COCCO)nc2c1 | -7.68%
O=c1oc(/C=C/c2ccccc2)nc2ccccc12 | 8.43%
O=C1C=C(NS(=O)(=O)c2ccccc2)C(=O)c2ccccc21 | 1.96%
CCCc1[nH]nc2c1C(C1CC=CCC1)C(C#N)=C(N)O2 (stereo not drawn) | -60.2% (active)
COC(=O)[C@]12CCCCC=C1N(Cc1ccco1)C(=O)[C@H](CC(=O)NCCCCc1ccccc1)C2 | 0.498%
CCN(CC)C(=O)CSC(Nc1cccc(F)c1)=C(C#N)C#N | -66.7% (active)
Cc1cc2nc(-c3ccco3)c(Cc3cccc(F)c3)n2c(C)c1Br | -66.2% (active)
Cc1nn(CC(=O)N/N=C/c2ccc(F)cc2)c(C)c1[N+](=O)[O-] | -2.33%
CCc1cc(-c2nnn(CCC3COCCO3)c2CC)ccc1-c1cn(Cc2ccc3ccccc3c2)nn1 (stereo not drawn) | 10.5%
